Screening data as filed in PubChem BioAssay.
This is a sample that favours compounds with a hit; in the whole collection about 1.4% have one here.
Polio RdRp inh: inhibitors of poliovirus RNA polymerase binding and polymerization; poliovirus polymerase elongation, fluorescence polarization; hits give low values; % elongation, % (compound at 16.7 µg/mL); 150,000 compounds, 0.66% hits; AID 588519; in the data active = % elongation below about 90%
MenB inh: Mtb MenB enzyme inhibition. P9WNP5. MenB enzyme assay, absorbance read-out. inhibition, % (no concentration beside the values). 100,000 compounds, 0.43% hits; in the data active = inhibition above about 21%, passing the limit was not always enough
Target sequence (P9WNP5 whole entry, looked up): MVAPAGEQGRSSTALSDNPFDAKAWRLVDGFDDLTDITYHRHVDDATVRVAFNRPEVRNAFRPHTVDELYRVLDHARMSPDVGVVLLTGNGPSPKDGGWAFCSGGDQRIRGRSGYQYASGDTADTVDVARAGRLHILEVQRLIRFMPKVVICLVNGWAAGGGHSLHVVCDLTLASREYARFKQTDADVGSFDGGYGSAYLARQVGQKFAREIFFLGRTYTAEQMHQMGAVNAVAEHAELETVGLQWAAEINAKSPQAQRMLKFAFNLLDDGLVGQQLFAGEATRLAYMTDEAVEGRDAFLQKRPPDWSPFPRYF
AID504770: growth inhibitors of E. coli YBA685 in a screen for V. cholerae RctB (chromosome II replication) inhibitors; E. coli YBA685 rctB-dependent plasmid, OD600 growth, 3 h; hits give low values; z-score (test concentration not listed); 130,000 compounds, 0.27% hits; AID 504770; in the data active = z-score below about -2, passing the limit was not always enough
Mtb MbtI inh: blocks the Mycobacterium tuberculosis siderophore enzyme MbtI | P9WFX0 | purified MbtI enzyme, fluorescence intensity read-out | inhibition, % (no concentration beside the values) | 100,000 compounds, 0.89% hits | AID 493033; in the data active = inhibition mostly above about 56%, no sharp cut-off; inactive = mostly below about 77%
The depositor's hits bear a star; . = no result given.

SMILES | Polio RdRp inh | MenB inh | AID504770 | Mtb MbtI inh
CCOc1cc(C(=O)O)c(N)cc1OC | 87.0* | 11.5 | -0.35 | 99.5
Cc1cccc2nc(CSC(=S)NCc3cccnc3)cn12 | . | . | -3.7* | .
COc1ccc(Cl)cc1-n1nnc(-c2nc(-c3ccc4c(c3)OCO4)no2)c1N | 102.0 | -0.7 | 0.75 | -14.5
Cc1ccc(C(c2c(O)[nH]c(=S)[nH]c2=O)N2CCC(C)CC2)cc1 (configuration not stated) | 98.0 | -49.2 | -0.45 | 65.7*
Oc1[nH]c2ccc(Br)cc2c1N=NC(=S)NCC1CCCO1 (configuration not stated) | 90.0* | -11.3 | 0 | 31.0
Cc1ccc(C)c(SCC(=O)NC(C)C(c2ccccc2)N2CCOCC2)c1 (configuration not stated) | 88.0* | . | 1 | 2.1
Cn1c(CCC(=O)NCc2ccc(F)cc2)nc2cc(S(=O)(=O)N3CCCCC3)ccc21 | . | -2.8 | 0.35 | 18.4
CCOc1ccc(NC(=O)Cc2cccc3c(S(=O)O)cccc23)cc1 | 102.0 | -21.8 | -1.15 | 64.8*
O=C(Nc1ccc(-c2cn3c(n2)SCC3)cc1)C1CC1 | . | . | -0.3 | .
Cc1cnc(C(=O)N(CC(=O)Nc2cccc(C)c2C)CC2CCCO2)cn1 (configuration not stated) | 101.0 | -11.2 | 0.15 | -5.0
CC(C)(C)N(N)C(=S)NCc1ccc(F)cc1 | 86.0* | -23.2 | -0.85 | 90.0*
CCOC(=O)c1c(-c2ccc(C)cc2)csc1NC(=O)c1cc(-c2ccc(Cl)cc2)on1 | 102.0 | . | . | .
CCOC(=O)c1ccc(-n2c(N)c(C(=O)N3CCCC3)sc2=S)cc1 | 99.0 | -25.4 | -1.15 | 93.5*
Cn1c(=S)[nH]c2ccccc21 | 90.0 | -27.0 | -1.55 | 101.4*
CCC(C)N1CCN(C2CCCCC2)CC1 (configuration not stated) | 100.0 | 44.3* | -0.4 | -10.6
CCc1ccc(Oc2c(CC(=O)O)oc3cc(O)c(CC)cc3c2=O)cc1 | 101.0 | -7.8 | -0.25 | -20.4
COC(=O)c1cc(Br)c(O)c(Br)c1 | . | . | 0.5 | .
Cn1nc(-c2ccccc2F)c2cc(C(=O)Nc3ccc4c(c3)OCO4)sc21 | 101.0 | 8.3 | 0.2 | 8.9
CCN(C(=O)CCc1ccccc1)c1ccccc1 | 107.0 | -22.7 | -0.55 | .
CCN(CC)CN1C(=O)C2C3c4ccccc4C(c4ccccc43)C2C1=O (configuration not stated) | 99.0 | 22.0 | -0.45 | -18.0
COC(=O)c1cncc(Br)c1 | . | . | 0.1 | .
CCN1/C(=C2/SC(=S)N(N)C2=O)C=Cc2cc(C)ccc21 | 102.0 | -19.6 | 1.45 | -5.4
COc1ccc(CCNC(=O)CSc2nc3ccc(C)cc3[nH]2)cc1 | 102.0 | . | -1.3 | -0.7
COc1c(N2CCNC(C)C2)c(F)cc2c(=O)c(C(=O)O)cn(C3CC3)c12 (configuration not stated) | 100.0 | 4.6 | -3.55* | -55.2
CCn1c(C)cc2c(c1=O)C(c1cccc(OC)c1)C(C#N)=C(N)O2 (configuration not stated) | 104.0 | -14.8 | -0.95 | -12.4
SMILES | Polio RdRp inh | MenB inh | AID504770 | Mtb MbtI inh
O=C(NC1(C(F)(F)F)Oc2ccc(Cl)cc2O1)N1CCCCC1 (configuration not stated) | . | . | . | 40.4
Cc1ccc(S(=O)(=O)/C=C/C#N)cc1 | 101.0 | 6.4 | -4.8* | 79.0*
CC1CCCCC1NC(=O)c1cccn2c(=O)c3c4c(sc3nc12)CCCC4 (configuration not stated) | 100.0 | -5.2 | -1.35 | 4.2
O=C1CSc2ccccc2N1Cc1n[nH]c(=S)n1Cc1ccccc1 | 99.0 | -29.9 | -0.4 | 56.3*
CCO/C(C)=N\Oc1cc(=O)oc2ccccc12 | 100.0 | -14.5 | -0.45 | -11.9
CCOC(=O)N1CCC(NC(=O)CN2N=C(c3ccc(Cl)cc3)CCC2=O)CC1 | 101.0 | -15.5 | 2.2 | -54.7
CCc1ccc(CN2CCN(CC)CC2)cc1 | 102.0 | 34.6* | 0.85 | 0.9
O=C(NC1CCCCC1)NC1CCN(Cc2nnnn2Cc2ccc3c(c2)OCO3)CC1 | 104.0 | -3.1 | 0.4 | -10.1
Cc1ccc2c(c1)CCCN2C(=S)Nc1cccc(C(F)(F)F)c1 | 107.0 | -17.3 | -1.1 | -3.7
CNc1nc(-c2ccc3c(c2)CCN3C(=O)C(C)C)cs1 | 103.0 | 35.4* | 1.9 | 14.1
CCOC(=O)Cn1cc(/C=C2\C(=O)NC(=O)N(c3ccc(F)cc3)C2=O)c2ccccc21 | 68.0 | -29.7 | -0.85 | -3.6
S=c1[nH]nc(Nc2ccccc2)n1-c1ccccc1 | 97.0 | -20.7 | -0.15 | 57.7*
CCOc1ccc(NC(=O)CC(=O)Nc2ccc(OCC)cc2)cc1 | 97.0 | -5.0 | 1.1 | -1.3
Cc1nc(-c2ccccc2)cc(=O)[nH]1 | 102.0 | 36.5* | 0.4 | 6.9
CC(=O)N(c1ccccc1)c1nc(COC(=O)c2cnc(C)cn2)cs1 | 115.0 | -33.4 | -0.8 | -9.3
CC(Sc1ccccn1)C(=O)Nc1ccccc1 (configuration not stated) | 102.0 | -41.6 | 0.35 | 93.7*
O=c1cc(-c2ccccc2)nc(Nc2nc3ccccc3o2)[nH]1 | 68.0* | -29.8 | 2.5 | 4.4
Cc1nc2c3ccccc3nc(NNC(=O)CCC(=O)N3CCN(c4ccc(F)cc4)CC3)n2n1 | 95.0 | . | . | .
Clc1nc2c(Cl)cccc2s1 | 103.0 | -24.6 | -1 | 58.7*
